Several values for one entry are separate records, joined by “and”; a condition that tells them apart may be missing. Equal values may be shown once. Screen size: about 5,500 compounds; about 2,000 (36%) were called active. Inconclusive results (about 18%) are left out. No stated cut-off is given here; in the data, active means normalized growth mostly below about 0.91 (no sharp cut-off); inconclusive means no clear call, values can overlap the other calls; inactive means mostly above about 0.92. The list shows a part of the results.
Experiment: chemical genetic growth profiling, strain panel (AID 1159580);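 further: tested at 20 µM; growth read once vehicle control cultures reached saturation at 30 °C; 1 = growth at the plate median or of vehicle wells; lower values mean less growth of the strain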
Settings: S. cerevisiae deletion strains, growth OD

Measured: normalized growth

CCCCCCCCCCCCCCCCCCOCC(O)CO (configuration not stated)
inactive: locus YAL013W, strain DEP1, hits give low values 1.01 | locus YAL021C, strain ccr4, hits give low values 1.01 | locus YAL026C, strain drs2, hits give low values 1 | locus YAL030W, strain snc1, hits give low values 0.991 | locus YBL061C, strain skt5, hits give low values 0.987 | locus YBR009C, strain hhf1, hits give low values 0.959 | locus YBR021W, strain FUR4, hits give low values 1.03 | locus YBR023C, strain chs3, hits give low values 0.99 | locus YBR171W, strain sec66, hits give low values 0.999 | locus YBR229C, strain ROT2, hits give low values 1.01 | locus YBR231C, strain swc5, hits give low values 0.981 | locus YBR279W, strain paf1, hits give low values 0.992 | locus YCL011C, strain gbp2, hits give low values 0.988 | locus YCL016C, strain dcc1, hits give low values 0.994 | locus YCL029C, strain bik1, hits give low values 1.01 | locus YCL061C, strain MRC1, hits give low values 0.996 | locus YCL069W, strain vba3, hits give low values 0.998 | locus YCR088W, strain abp1, hits give low values 0.997 | locus YDL005C, strain med2, hits give low values 0.989 | locus YDL035C, strain GPR1, hits give low values 1.02 | locus YDL040C, strain nat1, hits give low values 0.973 | locus YDL074C, strain BRE1, hits give low values 1.06 | locus YDL101C, strain DUN1, hits give low values 1.01 | locus YDL185W, strain tfp1, hits give low values 1.02 | locus YDL192W, strain arf1, hits give low values 1.01 | locus YDR001C, strain nth1, hits give low values 0.995 | locus YDR069C, strain doa4, hits give low values 0.973 | locus YDR101C, strain arx1, hits give low values 1.04 | locus YDR137W, strain rgp1, hits give low values 0.987 | locus YDR150W, strain NUM1, hits give low values 0.998 | locus YDR159W, strain sac3, hits give low values 0.952 | locus YDR162C, strain NBP2, hits give low values 0.991 | locus YDR195W, strain ref2 0.951 | locus YDR297W, strain sur2, hits give low values 0.995 | locus YDR318W, strain mcm21, hits give low values 0.986 | locus YDR334W, strain swr1, hits give low values 0.994 | locus YDR335W, strain msn5, hits give low values 1 | locus YDR388W, hits give low values 1.01 | locus YDR392W, strain spt3, hits give low values 0.858 | locus YDR502C, strain sam2, hits give low values 1.02 | locus YEL003W, strain gim4, hits give low values 0.998 | locus YEL037C, strain rad23, hits give low values 1 | locus YEL061C, strain CIN8 (second series), hits give low values 0.992 | locus YEL061C, strain CIN8, hits give low values 1.01 | locus YER015W, strain faa2, hits give low values 0.989 | locus YER016W, strain bim1, hits give low values 0.994 | locus YER110C, hits give low values 1.01 | locus YER111C, strain swi4, hits give low values 0.979 | locus YER155C, strain BEM2 (second series), hits give low values 0.948 | locus YER155C, strain BEM2, hits give low values 1.01 | locus YER167W, strain BCK2, hits give low values 1 | locus YFR010W, strain ubp6, hits give low values 1.01 | locus YGL078C, strain dbp3, hits give low values 1.02 | locus YGL086W, strain mad1, hits give low values 1.05 | locus YGL167C, strain pmr1, hits give low values 0.986 | locus YGL173C, strain kem1, hits give low values 0.984 | locus YGL227W, strain vid30, hits give low values 0.985 | locus YGL240W, strain doc1, hits give low values 0.966 | locus YGL248W, strain PDE1, hits give low values 1 | locus YGL253W, strain hxk2, hits give low values 1 | locus YGR135W, strain pre9, hits give low values 0.968 | locus YGR252W, strain gcn5, hits give low values 0.969 | locus YHR013C, strain ard1, hits give low values 0.938 | locus YHR027C, strain rpn1, hits give low values 0.998 | locus YHR030C, strain SLT2, hits give low values 1.01 and 1.02 | locus YHR079C, strain IRE1 (second series), hits give low values 1 | locus YHR079C, strain IRE1, hits give low values 0.993 | locus YHR094C, strain hxt1, hits give low values 1.01 | locus YHR129C, strain ARP1, hits give low values 1.01 | locus YHR142W, strain chs7, hits give low values 1.04 | locus YHR200W, strain rpn10, hits give low values 1.01 | locus YIL066C, strain RNR3, hits give low values 1.01 | locus YIL073C, strain SPO22, hits give low values 1.01 | locus YIL125W, strain kgd1, hits give low values 1.01 | locus YIR030C, strain dcg1, hits give low values 1 | locus YJL092W, strain hpr5, hits give low values 0.999 | locus YJL095W, strain BCK1 (second series), hits give low values 0.998 | locus YJL095W, strain BCK1, hits give low values 1.02 and 0.984 | locus YJL115W, strain asf1, hits give low values 0.987 | locus YJL129C, strain trk1, hits give low values 0.984 | locus YJL134W, strain LCB3, hits give low values 0.997 | locus YJL154C, strain vps35, hits give low values 0.992 | locus YJL164C, strain tpk1, hits give low values 1 | locus YJL166W, strain qcr8, hits give low values 0.99 | locus YJL168C, strain set2, hits give low values 0.999 | locus YJL187C, strain SWE1 (second series), hits give low values 1.03 | locus YJL187C, strain SWE1, hits give low values 0.996

— PubChem BioAssay AID1159580 (chemical genetic matrix, 2015)
